About 83,000 compounds went through this panel and 20% of them were active in at least one assay; those are over-represented in the sample as a whole.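 Plates (96-well) were seeded with cells, treated with compound at one concentration, and incubated for 48 hours before percent growth was determined.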 Active and inactive are the calls of the source. The calls were made as follows: active = growth percent below 10; inactive = the rest.
Key:
Experiment in all cases: NCI-60 one-dose screen, 48 h (100 = growth as untreated, 0 = no growth, -100 = all killed)
Conditions in all cases: 10 µM unless noted
[1] = test system: SK-MEL-2 melanoma
[2] = test system: EKVX NSCLC
[3] = test system: SN12C renal
[4] = test system: UO-31 renal
[5] = test system: TK-10 renal
[6] = test system: ACHN renal
[7] = test system: CAKI-1 renal
[8] = test system: A498 renal
[9] = test system: CCRF-CEM leukemia
[10] = test system: MOLT-4 leukemia
[11] = test system: RPMI-8226 leukemia
[12] = test system: OVCAR-8 ovarian
[13] = test system: OVCAR-5 ovarian
[14] = test system: OVCAR-4 ovarian
[15] = test system: SK-OV-3 ovarian
[16] = test system: IGROV1 ovarian
[17] = test system: OVCAR-3 ovarian
[18] = test system: HS 578T breast
[19] = test system: NCI/ADR-RES ovarian
[20] = test system: SR leukemia

Measured: growth

COc1ccc(-c2nnc(-c3ccc4c(c3)nc(-c3ccncc3)n4C3CCCCC3)o2)cc1
inactive: [1] 77.3% | [2] 64% | [3] 83.8% | [4] 38.3% | [5] 75% | [6] 89.2% | [7] 89.7% | [8] 73.9% | [9] 55.5% | [10] 44.3% | [11] 34.1% | [12] 53.5% | [13] 102% | [14] 61.1% | [15] 80.4% | [16] 73.7% | [17] 67.3% | [18] 68.6% | [19] 56.9%

COc1cc(CNC(=O)/C=C/C=C/c2ccc3c(c2)OCO3)ccc1OCc1cn(-c2ccc(C)c(C)c2)nn1
inactive: [1] 93.5% | [2] 94.1% | [3] 84.9% | [4] 99.8% | [5] 120% | [6] 81.3% | [7] 54.4% | [8] 80.3% | [9] 95.7% | [20] 81.5% | [11] 86.3% | [12] 71.3% | [13] 104% | [14] 46.7% | [15] 86.5% | [16] 76.1% | [17] 82.8% | [18] 91.4% | [19] 80.5%

Nc1c(C(=O)Nc2ccncc2)sc2nc3c(cc12)CCCCCC3
inactive: [1] 94.2% | [2] 89.2% | [3] 86.4% | [4] 78.4% | [5] 90.2% | [6] 108% | [7] 98% | [8] 54.8% | [9] 68.1% | [10] 70.3% | [11] 64.9% | [12] 86.7% | [13] 90.7% | [14] 86.9% | [15] 79.6% | [16] 103% | [17] 104% | [18] 83.2% | [19] 89%

O=C(CCC(=O)N/N=C/c1ccccc1O)N/N=C/c1ccccc1O
inactive: [1] 69.7% | [2] 41.1% | [3] 70.2% | [4] 17.4% | [5] 44% | [6] 18.7% | [7] 27.7% | [8] 80% | [9] 25% | [10] 18.1% | [11] 83% | [12] 46.4% | [13] 82.7% | [14] 26.2% | [15] 50.8% | [16] 48.5% | [17] 23.4% | [18] 76.9% | [19] 46.9%

N#C/C(=C\c1ccc(-c2ccc(Cl)cc2)o1)C(=O)Nc1ncc(Cc2ccc(Cl)cc2)s1
active: [3] -0.639% | [6] 5.97% | [20] 8.8% | [12] 8.41% | [14] -56.9% | [17] -49.8%
inactive: [1] 95.4% | [2] 33.7% | [4] 42.1% | [5] 19.8% | [7] 39.1% | [8] 69.9% | [9] 41.4% | [11] 85.2% | [13] 29.7% | [15] 58.9% | [16] 28.3% | [18] 25.6% | [19] 26.2%

CC(=O)n1nc(C(=O)OC(C)C)c2cc(C)c(C)cc21
active: [14] 2.77%
inactive: [1] 106% | [2] 99% | [3] 105% | [4] 94.4% | [5] 98.6% | [6] 101% | [7] 99.3% | [8] 104% | [9] 84.7% | [20] 84.6% | [11] 85% | [12] 96.8% | [13] 118% | [15] 98.6% | [16] 106% | [17] 108% | [18] 96.6% | [19] 101%

COc1ccc(C2c3sc4c(F)cccc4c3Oc3nc[nH]c(=O)c32)cc1 (stereo not drawn)
inactive: [1] 97.8% | [2] 71.2% | [3] 77.8% | [4] 47.6% | [5] 110% | [6] 72.7% | [7] 76.6% | [8] 95% | [9] 85.3% | [20] 75.9% | [11] 69.3% | [12] 89% | [13] 83.6% | [14] 85.4% | [15] 97.4% | [16] 45.7% | [17] 88.5% | [18] 83.1% | [19] 84.4%

O=C(/C=C/c1ccc(Cl)cc1)c1cccc(Nc2nc(Nc3ccccc3)nc(Nc3ccccc3)n2)c1
inactive: [1] 45.7% | [2] 106% | [3] 102% | [4] 61.8% | [5] 92.6% | [6] 92.9% | [7] 83.6% | [8] 95.2% | [9] 76.2% | [20] 60.5% | [12] 94.9% | [13] 92.9% | [14] 83.6% | [15] 108% | [16] 13.5% | [17] 84.7% | [18] 92.7% | [19] 91.9%
active: [11] -43.9%

CC1(C)CCC(S(=O)(=O)c2ccc3c(c2)/C(=N\O)c2cc(S(=O)(=O)N4CCC(O)(c5cccc(C(F)(F)F)c5)CC4)ccc2-3)CC1
inactive: [4] 45.6% | [19] 61%
active: [1] -90.2% | [2] -33.4% | [3] 3.73% | [5] -35.7% | [6] -13.3% | [7] -37.7% | [8] -51.5% | [9] -58.4% | [20] -54% | [11] -52.5% | [12] -73% | [13] -80.3% | [14] -92.6% | [15] -99.6% | [16] -32.1% | [17] -98.3% | [18] -56.4%

Cc1ccc(Sc2nnc(/N=C3\C(=O)Nc4ccccc43)s2)cc1
inactive: [1] 105% | [2] 102% | [3] 97.5% | [4] 90.5% | [5] 104% | [6] 96.6% | [7] 85.6% | [8] 93.6% | [9] 93.4% | [20] 91.4% | [11] 94.8% | [12] 101% | [13] 102% | [14] 113% | [15] 110% | [16] 88.6% | [17] 106% | [18] 97.5% | [19] 101%

COC(=O)[C@]1(C)CCC[C@]2(C)[C@H]3C[C@H]4C(C(C)C)=C[C@]3(CC[C@H]21)[C@H]1[C@@H]4[C@@H](OCCC#N)CC[C@@H]1OCCC#N
inactive: [1] 28.8% | [2] 29.9% | [4] 32.6% | [5] 46.2% | [6] 39.2% | [7] 51.8% | [8] 66.8% | [9] 19.1% | [12] 51.5% | [13] 92.8% | [14] 30.7% | [15] 75.8% | [16] 41.5% | [17] 22.7% | [18] 59.4% | [19] 41.8%
active: [3] 2.29% | [20] 2.88% | [11] -16.1%

N#CC1=C(N)Oc2c(sc3c(Br)cccc23)C1c1ccc(F)cc1 (stereo not drawn)
active: [20] 5.83% | [17] 9.66% | [19] 9.77%
inactive: [1] 37% | [2] 45.6% | [3] 27.4% | [4] 34.4% | [5] 43.1% | [6] 30.7% | [7] 46.6% | [8] 17.8% | [9] 18.4% | [11] 16.7% | [12] 25.3% | [13] 30.9% | [14] 56.4% | [15] 37.4% | [16] 26.9% | [18] 42%

CS(=O)(=O)c1cccc(-c2c(-c3cccc(OS(N)(=O)=O)c3)nc3sccn23)c1
inactive: [1] 117% | [2] 95.3% | [3] 102% | [4] 75.5% | [5] 108% | [6] 99.2% | [7] 81.2% | [8] 100% | [9] 107% | [10] 105% | [11] 113% | [12] 95.2% | [13] 99.8% | [14] 101% | [15] 121% | [16] 97.9% | [18] 103% | [19] 103%

CC(C)(C)[Si](C)(C)O[C@H]1C(=O)C=CN2CC=C[C@@H]12
inactive: [1] 112% [100 µM] | [2] 91.2% [100 µM] | [3] 97.4% [100 µM] | [4] 80.3% [100 µM] | [5] 108% [100 µM] | [6] 101% [100 µM] | [7] 104% [100 µM] | [8] 97.9% [100 µM] | [9] 106% [100 µM] | [20] 81.8% [100 µM] | [11] 115% [100 µM] | [12] 97% [100 µM] | [13] 94.4% [100 µM] | [14] 110% [100 µM] | [15] 101% [100 µM] | [16] 114% [100 µM] | [17] 103% [100 µM] | [18] 95.3% [100 µM] | [19] 106% [100 µM]

c1cc2[nH]ncc2cc1-c1nc2ccc3[nH]ncc3c2c2c1CCCC2
inactive: [2] 17.8% | [3] 20.6% | [11] 19.8% | [12] 17.4% | [13] 32.5% | [14] 39.9% | [17] 28% | [19] 26.6%
active: [1] -48.7% | [4] -0.203% | [5] 8.08% | [6] 9.47% | [7] 9.5% | [8] -1.43% | [9] 9.05% | [10] -6.76% | [15] -25.1% | [16] 8.59% | [18] 6.02%

Cc1ccc(-c2nc3nc(-c4ccc(F)cc4)nc(N4CCNCC4)c3o2)cc1
active: [3] -48.7% | [5] -35.8% | [6] -95.5% | [7] 1.35% | [9] -71% | [10] -64.6% | [11] -47.2% | [12] -50.1% | [13] -14.6% | [14] -77.1% | [17] -94.7% | [18] -5.74% | [19] -19.1%
inactive: [1] 102% | [2] 127% | [4] 76.7% | [8] 79.5% | [15] 107% | [16] 42%

From PubChem BioAssay (NCI)
